The text below walks through data of PubChem BioAssay (EPA / NIEHS).

The source made the active and inactive calls. Rule for the calls: active = hit-call score of the fitted dose curve at least 0.9, where 1 is the maximum; inactive = score below 0.9.

In assay [1] the target is Bile acid receptor (Homo sapiens) (UniProt Q96RI1). Kind of assay: ATG_IR1_CIS: Attagene CIS-FACTORIAL HepG2 Assay for human Nuclear Receptor Subfamily 1 Group H Member 4 (NR1H4), IR1 submotif (AID 2282946). Particulars: IR1 reporter transcription, actives raise or lower the signal. The method, boiled down:
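HepG2 cells transiently transfected with multiplexed cis-element reporter units read endogenous transcription factor activity. After 24 h compound exposure, reporter mRNA was quantified by RT-PCR, fluorescent labelling, HpaI digestion and capillary electrophoresis; bidirectional fitting versus DMSO baseline.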

A short description of assay [2]: ATG_GRE_CIS: Attagene CIS-FACTORIAL HepG2 Assay for human Glucocorticoid Response Elements (GRE) (AID 2282947). The note with it: HepG2 GRE cis-reporter, Attagene multiplex mRNA; actives raise or lower the signal. The method, boiled down: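 Reporter transcripts read by RT-PCR with capillary electrophoresis fluorescence after a 24 h chemical exposure of HepG2 cells transiently transfected with multiple cis-element reporter units. Gain or loss fitted against DMSO.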

Assay [3] in a line: ATG_ISRE_CIS: Attagene CIS-FACTORIAL HepG2 Assay for human Interferon Regulatory Factor 1 (IRF1) binding to an Interferon-Stimulated Response Element (ISRE) (AID 2282948). The note with it: HepG2 ISRE cis-reporter (Attagene), mRNA transcription readout; actives raise or lower the signal. The procedure, abridged: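 Endogenous transcription factor activity read as reporter transcript abundance via RT-PCR and capillary electrophoresis. HepG2 cells transiently transfected, 24 h chemical exposure. Gain or loss fitted against DMSO baseline.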

A short description of assay [4]: ATG_M_32_CIS: Attagene CIS-FACTORIAL HepG2 Assay for M32 Transcription Factor (Internal Marker) (AID 2282949).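 Note: background control marker of the multiplexed CIS panel rather than a real target.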 Particulars: HepG2 Attagene cis-factorial M32 reporter, mRNA; actives raise or lower the signal. The procedure, abridged: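 HepG2 transfectants (cis-regulated reporter transcription units) dosed 24 h. Reporter mRNA by RT-PCR plus CE, analysed as gain or loss relative to DMSO.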

Assay [5] concerns the target Hepatocyte nuclear factor 6 (Homo sapiens) (UniProt Q9UBC0). The experiment in a line: ATG_HNF6_CIS: Attagene CIS-FACTORIAL HepG2 Assay for human Hepatocyte Nuclear Factor 6 (HNF6) (AID 2282952). The note with it: HepG2 Attagene cis-factorial HNF6 reporter transcription; actives raise or lower the signal. The procedure, abridged:
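First, HepG2 cells were transfected with the multiplexed cis reporter library and dosed with chemical for 24 h. Next, RNA was reverse-transcribed, PCR-amplified and fluorescently labelled. Finally, HpaI-digested fragments were read by capillary electrophoresis.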

The target in assay [6] is Heat shock factor protein 1 (Homo sapiens) (UniProt Q00613). Kind of assay: ATG_HSE_CIS: Attagene CIS-FACTORIAL HepG2 Assay for human Heat Shock Transcription Factor 1 (HSE) (AID 2282953). Particulars: HepG2 HSE cis-reporter, Attagene RNA transcription; actives raise or lower the signal. The procedure, abridged:
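Reporter mRNA induction in HepG2 is measured 24 h after dosing, using transiently transfected multiplexed cis-regulated reporter units. Signal comes from capillary electrophoresis of labelled RT-PCR products, with DMSO as negative control.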

A short description of assay [7]: ATG_MRE_CIS: Attagene CIS-FACTORIAL HepG2 Assay for human Metal Responsive Element (MRE) (AID 2282954). The note with it: HepG2 MRE cis-reporter transcription, Attagene multiplex; actives raise or lower the signal. The method, boiled down:
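Endogenous MRE-dependent transcription read as reporter mRNA in transiently transfected human HepG2 cells at 24 h. RNA reverse-transcribed, PCR-amplified, labelled and resolved by capillary electrophoresis; gain or loss relative to DMSO.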

Assay [8] can be described thus: ATG_PBREM_CIS: Attagene CIS-FACTORIAL HepG2 Assay for human Phenobarbital-responsive Enhancer Module (PBREM) (AID 2282955). The note with it: HepG2 PBREM cis-reporter, Attagene multiplexed transcription; actives raise or lower the signal. The procedure, abridged: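 Transfected liver-derived HepG2 cells exposed 24 h; PBREM reporter transcript quantified via RT-PCR and capillary electrophoresis, with activity in either direction referenced to DMSO.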

Assay [9] concerns the target Paired box protein Pax-6 (Homo sapiens) (UniProt P26367). Kind of assay: ATG_Pax6_CIS: Attagene CIS-FACTORIAL HepG2 Assay for human Paired Box 6 (PAX6) (AID 2282956). The note with it: HepG2 CIS-FACTORIAL PAX6 reporter transcription, RNA readout; actives raise or lower the signal. The procedure, abridged: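 Read-out is reporter transcript level, measured by RT-PCR with fluorescent primer extension and capillary electrophoresis after 24 h dosing of transfected HepG2 cells. Activity in either direction fitted relative to DMSO control.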

Assay [10] is described as follows: ATG_PXRE_CIS: Attagene CIS-FACTORIAL HepG2 Assay for human Pregnane X Receptor Element (PXRE) (AID 2282957). The note with it: HepG2 Attagene CIS-FACTORIAL PXRE reporter, mRNA; actives raise or lower the signal. The procedure, abridged:
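After a 24 h chemical incubation, total RNA from transfected HepG2 cells was reverse-transcribed and reporter cDNA amplified, FAM-labeled, HpaI-digested and sized by capillary electrophoresis. DMSO served as baseline for bidirectional curve fitting.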

Assay [11] in a line: ATG_Sox_CIS: Attagene CIS-FACTORIAL HepG2 Assay for human SRY-box transcription factor (SOX) (AID 2282960). Particulars: HepG2 Attagene cis-factorial SOX reporter, mRNA; actives raise or lower the signal. The procedure, abridged: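 Gain- or loss-of-signal endpoint, fitted bidirectionally with DMSO as negative control. Based on reporter mRNA from transfected HepG2 cells harvested 24 h post-treatment and quantified via RT-PCR and capillary electrophoresis.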

Assay [12] has as its target Transcription factor Sp1 (Homo sapiens) (UniProt P08047). Kind of assay: ATG_Sp1_CIS: Attagene CIS-FACTORIAL HepG2 Assay for human Specificity Protein 1 (Sp1) (AID 2282961). The note with it: HepG2 Sp1 cis-reporter transcription, actives raise or lower the signal. The method, boiled down: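 Endpoint reflects endogenous Sp1 transcriptional activity, not an exogenous fusion protein: HepG2 cells with transfected cis-regulated reporters, 24 h dosing, RT-PCR/capillary electrophoresis mRNA read-out, DMSO-normalised bidirectional fit.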

Assay [13] in a line: ATG_SREBP_CIS: Attagene CIS-FACTORIAL HepG2 Assay for human Sterol Regulatory Element Binding (SREBP) (AID 2282962). The note with it: HepG2 Attagene cis-factorial SREBP reporter, mRNA; actives raise or lower the signal. The method, boiled down: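 Endogenous SREBP activity read as cis-element-driven reporter transcript in transiently transfected HepG2, 24 h post-dosing; quantified via RT-PCR plus capillary electrophoresis of fluorescent fragments. Gain or loss of signal fitted relative to DMSO baseline.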

Assay [14] deals with Signal transducer and activator of transcription 3 (Homo sapiens) (UniProt P40763). The experiment in a line: ATG_STAT3_CIS: Attagene CIS-FACTORIAL HepG2 Assay for human Signal Transducer and Activator of Transcription 3 (STAT3) (AID 2282963). Particulars: HepG2, Attagene cis-factorial STAT3 reporter transcription; actives raise or lower the signal. The procedure, abridged: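 Readout is reporter transcript quantified by RT-PCR and capillary electrophoresis, with 6-FAM primer extension and HpaI digestion. Total RNA is taken 24 h after dosing transiently transfected HepG2 carrying cis-regulated reporter units. Bidirectional fit against DMSO.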
Signal transducer and activator of transcription 3 (Homo sapiens), sequence (P40763 whole entry, looked up): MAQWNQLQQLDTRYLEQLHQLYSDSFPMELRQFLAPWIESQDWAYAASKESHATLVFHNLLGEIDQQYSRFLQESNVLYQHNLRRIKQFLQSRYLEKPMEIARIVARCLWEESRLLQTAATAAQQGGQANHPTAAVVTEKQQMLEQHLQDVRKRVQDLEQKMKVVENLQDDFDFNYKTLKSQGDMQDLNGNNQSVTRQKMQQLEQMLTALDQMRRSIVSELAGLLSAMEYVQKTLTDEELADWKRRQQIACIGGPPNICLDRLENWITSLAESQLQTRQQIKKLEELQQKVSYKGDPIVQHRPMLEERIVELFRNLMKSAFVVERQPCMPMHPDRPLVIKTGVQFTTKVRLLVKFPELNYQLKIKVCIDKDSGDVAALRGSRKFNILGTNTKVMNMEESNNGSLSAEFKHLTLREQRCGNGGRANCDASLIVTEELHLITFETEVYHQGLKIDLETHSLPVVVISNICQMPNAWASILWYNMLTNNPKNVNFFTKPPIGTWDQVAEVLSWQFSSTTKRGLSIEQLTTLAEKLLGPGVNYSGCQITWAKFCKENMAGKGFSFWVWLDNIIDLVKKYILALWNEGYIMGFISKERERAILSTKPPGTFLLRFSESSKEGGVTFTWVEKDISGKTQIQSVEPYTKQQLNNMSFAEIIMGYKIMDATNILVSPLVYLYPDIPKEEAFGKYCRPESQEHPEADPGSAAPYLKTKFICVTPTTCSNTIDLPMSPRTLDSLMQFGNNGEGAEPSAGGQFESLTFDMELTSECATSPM

Assay [15] is described as follows: ATG_TA_CIS: Attagene CIS-FACTORIAL HepG2 Assay for human TA Basal Promoter (AID 2282964). Particulars: HepG2 Attagene CIS-factorial TA basal promoter reporter; actives raise or lower the signal. The method, boiled down: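 Cis-factorial format in HepG2: reporters report endogenous factors, not chimeric Gal4 fusions. After 24 h treatment, reporter transcripts were measured by RT-PCR-capillary electrophoresis fluorescence, analysed bidirectionally versus DMSO.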

A short description of assay [16]: ATG_TCF_b_cat_CIS: Attagene CIS-FACTORIAL HepG2 Assay for human T-Cell-Factor with beta-catenin (TCF/b-cat) (AID 2282965). The note with it: HepG2 TCF/beta-catenin cis-reporter transcription, actives raise or lower the signal. The method, boiled down:
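Endogenous TCF/LEF activity read as reporter transcript level via RT-PCR and capillary electrophoresis fluorescence in transfected HepG2, 24 h exposure; gain or loss of signal fitted against DMSO controls.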

The target in assay [17] is Hypoxia-inducible factor 1-alpha (Homo sapiens) (UniProt Q16665). The experiment in a line: ATG_HIF1a_CIS: Attagene CIS-FACTORIAL HepG2 Assay for human Hypoxia Inducible Factor 1 (HIF1A) (AID 2282951). Particulars: HepG2 Attagene cis-factorial HIF1a reporter transcription; actives raise or lower the signal. The method, boiled down: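 Dosed 24 h, transfected HepG2 cells yielded total RNA whose reporter transcripts were RT-PCR-amplified and sized by capillary electrophoresis using fluorescent labelling; DMSO defined baseline, with gain and loss of signal both fitted.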
Hypoxia-inducible factor 1-alpha (Homo sapiens), sequence (Q16665 whole entry, looked up): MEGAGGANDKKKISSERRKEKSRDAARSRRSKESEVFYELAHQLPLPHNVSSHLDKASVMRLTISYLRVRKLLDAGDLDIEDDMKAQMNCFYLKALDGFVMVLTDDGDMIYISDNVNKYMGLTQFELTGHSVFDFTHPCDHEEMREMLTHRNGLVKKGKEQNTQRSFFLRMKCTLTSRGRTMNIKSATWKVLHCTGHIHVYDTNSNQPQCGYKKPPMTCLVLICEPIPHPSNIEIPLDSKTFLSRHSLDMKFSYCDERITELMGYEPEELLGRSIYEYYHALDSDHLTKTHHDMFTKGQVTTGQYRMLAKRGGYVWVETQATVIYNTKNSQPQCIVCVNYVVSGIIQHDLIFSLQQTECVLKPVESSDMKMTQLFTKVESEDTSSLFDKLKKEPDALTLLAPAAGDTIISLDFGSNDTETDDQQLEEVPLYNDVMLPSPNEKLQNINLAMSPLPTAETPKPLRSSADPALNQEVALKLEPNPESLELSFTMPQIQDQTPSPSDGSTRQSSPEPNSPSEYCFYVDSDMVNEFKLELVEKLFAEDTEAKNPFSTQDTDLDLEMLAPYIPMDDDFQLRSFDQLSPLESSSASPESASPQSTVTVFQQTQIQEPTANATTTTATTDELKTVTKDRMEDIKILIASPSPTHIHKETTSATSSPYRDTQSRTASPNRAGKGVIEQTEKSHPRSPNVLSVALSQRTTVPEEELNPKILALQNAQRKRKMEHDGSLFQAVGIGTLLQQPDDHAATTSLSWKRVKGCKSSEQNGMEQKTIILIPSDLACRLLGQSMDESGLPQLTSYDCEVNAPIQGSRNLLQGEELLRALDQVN

Assay [18] can be described thus: ATG_RORE_CIS: Attagene CIS-FACTORIAL HepG2 Assay for human RAR-related Orphan Receptor Element (RORE) (AID 2282959). Particulars: HepG2 Attagene cis-factorial RORE reporter, mRNA; actives raise or lower the signal. The procedure, abridged:
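Transiently transfected HepG2 reporter cells were treated 24 h. Reporter transcripts were detected by RT-PCR and capillary electrophoresis, with bidirectional fitting against DMSO.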

The nature of assay [19]: ATG_M_06_CIS: Attagene CIS-FACTORIAL HepG2 Assay for M06 Transcription Factor (Internal Marker) (AID 2282950). The note with it: HepG2 Attagene CIS-FACTORIAL M06 internal marker reporter; actives raise or lower the signal. The procedure, abridged: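 Measured 24 h post-dosing in transiently transfected HepG2 cells, this internal-marker endpoint reports reporter mRNA via RT-PCR with fluorescent primer extension and capillary electrophoresis. DMSO served as negative control and baseline for bidirectional fitting.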

Assay [20] is described as follows: ATG_PPRE_CIS: Attagene CIS-FACTORIAL HepG2 Assay for human Peroxisome Proliferator-activated Response Element (PPRE) (AID 2282958). Particulars: HepG2 PPRE cis-element reporter, Attagene transcription factor profiling; actives raise or lower the signal. The method, boiled down:
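Measured endpoint: PPRE-controlled reporter mRNA, detected by RT-PCR and capillary electrophoresis fluorescence, from transiently transfected HepG2 cells 24 h after dosing. Curves fitted in both directions using DMSO baseline.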

Heat shock factor protein 1 (Homo sapiens), sequence (Q00613 whole entry, looked up): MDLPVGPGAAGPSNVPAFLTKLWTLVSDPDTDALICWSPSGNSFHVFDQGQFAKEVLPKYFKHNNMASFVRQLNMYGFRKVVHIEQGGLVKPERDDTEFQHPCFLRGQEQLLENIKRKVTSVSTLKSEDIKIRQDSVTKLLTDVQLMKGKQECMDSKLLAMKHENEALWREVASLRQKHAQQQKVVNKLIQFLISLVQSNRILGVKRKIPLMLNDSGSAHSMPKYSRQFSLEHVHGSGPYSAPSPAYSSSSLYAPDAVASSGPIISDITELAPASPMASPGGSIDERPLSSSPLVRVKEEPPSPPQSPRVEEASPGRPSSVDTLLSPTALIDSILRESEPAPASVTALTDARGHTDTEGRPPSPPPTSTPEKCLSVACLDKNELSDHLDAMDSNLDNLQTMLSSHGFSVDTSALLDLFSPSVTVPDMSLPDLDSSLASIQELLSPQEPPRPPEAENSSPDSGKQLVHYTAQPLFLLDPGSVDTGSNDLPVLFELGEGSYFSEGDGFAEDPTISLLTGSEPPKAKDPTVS
Hepatocyte nuclear factor 6 (Homo sapiens), sequence (Q9UBC0 whole entry, looked up, the tested form may be a part): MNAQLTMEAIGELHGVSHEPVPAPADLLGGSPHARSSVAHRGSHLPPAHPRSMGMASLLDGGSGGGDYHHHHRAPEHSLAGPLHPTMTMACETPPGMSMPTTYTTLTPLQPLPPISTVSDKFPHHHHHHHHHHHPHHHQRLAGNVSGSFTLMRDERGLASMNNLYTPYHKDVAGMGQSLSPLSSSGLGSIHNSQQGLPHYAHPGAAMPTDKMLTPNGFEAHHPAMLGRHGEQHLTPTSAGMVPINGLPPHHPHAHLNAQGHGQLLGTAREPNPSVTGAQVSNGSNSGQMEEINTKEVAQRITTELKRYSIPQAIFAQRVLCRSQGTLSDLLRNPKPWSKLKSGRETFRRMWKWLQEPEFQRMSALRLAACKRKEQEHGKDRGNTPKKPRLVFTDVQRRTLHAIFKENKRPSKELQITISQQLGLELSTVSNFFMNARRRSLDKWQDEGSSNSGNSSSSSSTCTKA
Paired box protein Pax-6 (Homo sapiens), sequence (P26367 whole entry, looked up): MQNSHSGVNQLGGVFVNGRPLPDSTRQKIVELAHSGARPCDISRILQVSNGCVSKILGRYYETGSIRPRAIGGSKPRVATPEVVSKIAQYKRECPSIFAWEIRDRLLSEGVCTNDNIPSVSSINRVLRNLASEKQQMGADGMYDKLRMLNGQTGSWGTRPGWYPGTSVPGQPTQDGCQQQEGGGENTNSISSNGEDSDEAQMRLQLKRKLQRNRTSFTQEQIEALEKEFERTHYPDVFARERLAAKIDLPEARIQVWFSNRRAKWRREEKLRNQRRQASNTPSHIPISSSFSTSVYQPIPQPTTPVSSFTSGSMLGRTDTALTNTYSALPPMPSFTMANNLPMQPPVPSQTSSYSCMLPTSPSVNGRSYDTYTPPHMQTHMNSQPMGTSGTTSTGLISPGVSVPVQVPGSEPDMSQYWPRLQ
Transcription factor Sp1 (Homo sapiens), sequence (P08047 whole entry, looked up, the tested form may be a part): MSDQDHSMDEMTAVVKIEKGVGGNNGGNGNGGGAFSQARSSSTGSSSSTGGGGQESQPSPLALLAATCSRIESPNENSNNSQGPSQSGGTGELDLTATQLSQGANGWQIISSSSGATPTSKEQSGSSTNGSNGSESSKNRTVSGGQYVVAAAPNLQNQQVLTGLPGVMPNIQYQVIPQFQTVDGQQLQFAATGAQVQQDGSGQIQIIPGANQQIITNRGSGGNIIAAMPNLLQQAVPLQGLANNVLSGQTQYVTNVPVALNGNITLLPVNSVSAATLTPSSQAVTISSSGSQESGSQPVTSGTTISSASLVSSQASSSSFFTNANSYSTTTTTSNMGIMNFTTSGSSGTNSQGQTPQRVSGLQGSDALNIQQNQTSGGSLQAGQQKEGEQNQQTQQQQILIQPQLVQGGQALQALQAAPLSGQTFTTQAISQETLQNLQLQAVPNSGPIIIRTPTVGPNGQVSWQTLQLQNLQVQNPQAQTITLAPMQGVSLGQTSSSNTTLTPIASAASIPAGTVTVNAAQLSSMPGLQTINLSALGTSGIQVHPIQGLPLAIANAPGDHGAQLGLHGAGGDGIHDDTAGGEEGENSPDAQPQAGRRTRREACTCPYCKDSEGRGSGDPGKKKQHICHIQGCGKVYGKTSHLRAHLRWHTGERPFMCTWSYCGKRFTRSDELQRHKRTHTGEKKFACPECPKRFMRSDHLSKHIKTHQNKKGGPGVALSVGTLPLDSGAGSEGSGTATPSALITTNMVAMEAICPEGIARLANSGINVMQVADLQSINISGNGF
Bile acid receptor (Homo sapiens), sequence (Q96RI1 whole entry, looked up): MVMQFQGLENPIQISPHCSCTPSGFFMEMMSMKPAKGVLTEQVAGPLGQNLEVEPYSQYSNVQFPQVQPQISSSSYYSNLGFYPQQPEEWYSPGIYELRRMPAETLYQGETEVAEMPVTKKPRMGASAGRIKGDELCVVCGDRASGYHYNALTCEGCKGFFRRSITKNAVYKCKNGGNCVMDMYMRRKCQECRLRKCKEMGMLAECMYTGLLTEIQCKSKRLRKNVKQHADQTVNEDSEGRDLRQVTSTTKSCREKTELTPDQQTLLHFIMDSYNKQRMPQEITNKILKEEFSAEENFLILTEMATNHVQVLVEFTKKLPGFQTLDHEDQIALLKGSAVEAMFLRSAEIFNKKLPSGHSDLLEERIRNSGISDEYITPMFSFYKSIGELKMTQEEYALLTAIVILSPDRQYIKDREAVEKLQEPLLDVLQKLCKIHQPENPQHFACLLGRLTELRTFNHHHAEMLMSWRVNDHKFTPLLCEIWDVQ

One may read the AC50 as the concentration giving half of the maximal activity seen. With `CN(C)[C@@H]1C(=O)C(C(N)=O)=C(O)[C@@]2(O)C(=O)C3=C(O)c4c(O)cccc4[C@@](C)(O)[C@H]3C[C@@H]12`, the compound was called inactive in [1], in [2], in assay [3], in [4], in assay [5] and in [6]. Also, the outcome in assay [7], in assay [8], in assay [9], in [11], in assay [12] and in assay [13] was inactive. The outcome in [14], in assay [15] and in assay [16] was inactive. Besides, the AC50 in assay [10] was 27.6 µM (active).
For `O=[N+]([O-])C(Br)(CO)CO`, the compound was classed as inactive in assay [1], in assay [4], in [5], in [7], in assay [8] and in assay [13]. Moreover, the compound was called inactive in [14] and in assay [15]. Further, the AC50 in [3] was 164 µM (active); in [17], 25 µM (active); in assay [6], 158 µM (active); in [10] it was 158 µM (active); in [18], 100 µM (active); in assay [11], 170 µM (active). Besides, the AC50 in assay [12] was 145 µM (active); in [16], 100 µM (active).
For `CC(C)(C)OOC(=O)c1ccccc1`, the outcome in [2], in assay [3], in assay [4], in assay [19], in assay [17] and in assay [5] was inactive. In addition, the compound was called inactive in assay [6], in [8], in assay [18], in [11], in [12] and in [13]. Besides, the compound was called inactive in assay [15] and in assay [16]. The AC50 in [7] is 147 µM (active); in assay [9], 149 µM (active); in [10], 100 µM (active).
Turning to `CCCCC(CC)COC(=O)c1ccc(C(=O)OCC(CC)CCCC)c(C(=O)OCC(CC)CCCC)c1` (stereo not drawn), the compound was called inactive in assay [2], in [3], in assay [4], in assay [19], in [17] and in [5]. Besides, the outcome in [6], in assay [7], in assay [8], in assay [9], in assay [10] and in assay [20] was inactive. The call in assay [18], in [11], in assay [12], in assay [13], in [14] and in assay [15] was inactive. In assay [16], the outcome was inactive.
